Assay results from PubChem BioAssay (NCATS).
“And” between values parts separate entries of the source, which are not always exact repeats. Equal values may be shown once. Results filed as inconclusive are left out. Where a call stands in place of a potency, no number is given. The source made the active and inactive calls. Unless noted, the call rests on the fitted dose curve; in most records, active means well fitted curve in the direction sought with a large enough effect; inconclusive means small, poorly fitted or top-dose-only effect, or another doubt; inactive means no such curve, though single readings can be large; an effect the other way counts as inactive or inconclusive.

Columns and labels:
[1] = molecular target: ATP-dependent 6-phosphofructokinase (Trypanosoma brucei brucei) (UniProt O15648); assay: qHTS Assay to Find Inhibitors of T. brucei phosphofructokinase: hit validation (AID 492961);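 further: luminescence reports ADP formed as PFK phosphorylates fructose-6-phosphate with ATP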
ATP-dependent 6-phosphofructokinase (Trypanosoma brucei brucei), sequence (O15648 whole entry, looked up): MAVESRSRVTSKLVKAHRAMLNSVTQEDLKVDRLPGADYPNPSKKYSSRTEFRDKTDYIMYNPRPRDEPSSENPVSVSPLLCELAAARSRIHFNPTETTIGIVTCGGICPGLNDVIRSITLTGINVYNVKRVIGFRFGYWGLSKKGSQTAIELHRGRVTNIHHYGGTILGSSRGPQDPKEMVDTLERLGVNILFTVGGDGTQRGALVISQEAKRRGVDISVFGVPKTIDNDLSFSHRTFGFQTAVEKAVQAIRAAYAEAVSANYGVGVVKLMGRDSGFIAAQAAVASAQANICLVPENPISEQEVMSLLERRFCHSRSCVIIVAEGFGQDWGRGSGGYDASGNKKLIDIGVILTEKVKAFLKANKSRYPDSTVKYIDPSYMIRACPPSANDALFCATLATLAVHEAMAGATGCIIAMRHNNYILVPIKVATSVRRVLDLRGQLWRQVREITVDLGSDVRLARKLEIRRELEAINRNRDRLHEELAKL
Summary of the method: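 Reaction: 0.1 M triethanolamine pH 8.0, 5 mM MgCl2, F6P 0.5 mM, ATP 0.1 mM, PFK 1.25 nM, 45 min RT. Read-out: ADP-Glo luminescence. Analysis: concentration-response fits, classed by r2 and efficacy.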

[2] = molecular target: Ubiquitin carboxyl-terminal hydrolase 1 (Homo sapiens) (UniProt O94782); assay: Inhibitors of USP1/UAF1: Pilot qHTS (AID 504865);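 further: rhodamine fluorescence freed from ubiquitin-rhodamine substrate followed over time; top concentration of the series differs between compounds; nearly all actives have a fitted effect of over 35% in size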
Ubiquitin carboxyl-terminal hydrolase 1 (Homo sapiens), sequence (O94782 whole entry, looked up): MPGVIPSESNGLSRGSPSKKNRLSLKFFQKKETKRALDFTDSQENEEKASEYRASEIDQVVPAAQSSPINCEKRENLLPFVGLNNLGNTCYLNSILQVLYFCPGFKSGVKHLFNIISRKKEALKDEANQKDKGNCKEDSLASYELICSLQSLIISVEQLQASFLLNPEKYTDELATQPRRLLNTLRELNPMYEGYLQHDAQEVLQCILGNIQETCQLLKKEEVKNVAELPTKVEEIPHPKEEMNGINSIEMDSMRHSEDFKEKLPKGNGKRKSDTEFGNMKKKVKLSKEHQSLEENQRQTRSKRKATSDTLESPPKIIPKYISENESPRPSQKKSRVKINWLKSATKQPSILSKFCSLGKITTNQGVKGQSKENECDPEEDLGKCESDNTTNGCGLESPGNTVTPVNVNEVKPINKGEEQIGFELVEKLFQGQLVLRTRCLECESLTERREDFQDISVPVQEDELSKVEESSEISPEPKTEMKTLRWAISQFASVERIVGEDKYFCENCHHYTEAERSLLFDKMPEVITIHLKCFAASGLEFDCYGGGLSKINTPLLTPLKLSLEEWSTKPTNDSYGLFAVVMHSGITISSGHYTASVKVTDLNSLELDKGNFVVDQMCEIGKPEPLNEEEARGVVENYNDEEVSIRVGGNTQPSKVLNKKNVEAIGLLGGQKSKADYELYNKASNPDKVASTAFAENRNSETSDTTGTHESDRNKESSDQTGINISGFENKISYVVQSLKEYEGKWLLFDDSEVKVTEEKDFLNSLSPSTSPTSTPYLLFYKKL
Summary of the method: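 USP1/UAF1 complex (1nM) preincubated with compound 15 min at room temperature, then Ub-Rho substrate (150nM final) added. Fluorescence read kinetically at 480/540 nm, 6 reads every 60 seconds. Buffer: 50mM HEPES pH 7.8, 0.5mM EDTA, 0.1 mg/ml BSA, 1mM TCEP, 0.01% Tween-20.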

[3] = S16 Schwann cell viability assay (CellTiter-Glo assay) (AID 624031);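 further: native untransfected S16 rat Schwann cells; cellular ATP luminescence as a viability measure; nearly all actives have a fitted effect of over 70% in size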
Summary of the method: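 Rat S16 Schwann cells without reporter constructs received compound or DMSO for 24 h at 37 °C under 5% CO2. Cellular ATP was then quantified by CellTiter-Glo luminescence, with vehicle wells defined as 0% activity and cell-free wells as reference.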

[4] = S16 Schwann cell PMP22 intronic element firefly luciferase assay (AID 624032); further: nearly all actives have a fitted effect of over 30% in size
Summary of the method: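 Rat S16 Schwann cells stably carrying a PMP22 intronic element-driven Fluc reporter were seeded overnight, then exposed to compounds for 24 h at 37 °C. Luminescence was normalized to PTC124 (positive control) and DMSO (0% activity).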

[5] = S16 Schwann cell PMP22 intronic element beta-lactamase assay (AID 624044; calls by dose curve; further: nearly all actives have a fitted effect of over 15% in size)
Summary of the method: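 Beta-lactamase reporter under a PMP22 intronic regulatory element in stable S16 rat Schwann cells; 24 h compound exposure. 460 nm blue signal normalized between DMSO (0%) and potassium clavulanate, with 535 nm FRET tracking viability; curves classed by r2 and response.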

[6] = qHTS to identify inhibitors of the type 1 interferon - major histocompatibility complex class I in skeletal muscle: primary screen against the NCATS Mechanism Interrogation Plate v5.0 (MIPE) Libary (AID 1347411); further: nearly all actives have a fitted effect of over 65% in size
Summary of the method: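 HLA-B HiBit myoblasts, dexamethasone-free medium + 4 ng/ml IFN-b, 24 h compound, 11-pt 1:3 from 46 uM final. Readout: Nano-Glo HiBiT lytic luminescence after 10 min lysis, RT.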

[7] = Primary qHTS for inhibitors of nuclear receptor binding SET domain protein 2 (NSD2) in an isogenic RCH-ACV NSD2 p.E1099K mutant (9B) (AID 1645876); further: nearly all actives have a fitted effect of over 70% in size
[8] = molecular target: Rap guanine nucleotide exchange factor 3 (Homo sapiens) (UniProt O95398); assay: Confirmatory qHTS for antagonist of cAMP-regulated guanine nucleotide exchange factor 3 (EPAC1) (AID 1645880); further: nearly all actives have a fitted effect of over 55% in size
Rap guanine nucleotide exchange factor 3 (Homo sapiens), sequence (O95398 whole entry, looked up): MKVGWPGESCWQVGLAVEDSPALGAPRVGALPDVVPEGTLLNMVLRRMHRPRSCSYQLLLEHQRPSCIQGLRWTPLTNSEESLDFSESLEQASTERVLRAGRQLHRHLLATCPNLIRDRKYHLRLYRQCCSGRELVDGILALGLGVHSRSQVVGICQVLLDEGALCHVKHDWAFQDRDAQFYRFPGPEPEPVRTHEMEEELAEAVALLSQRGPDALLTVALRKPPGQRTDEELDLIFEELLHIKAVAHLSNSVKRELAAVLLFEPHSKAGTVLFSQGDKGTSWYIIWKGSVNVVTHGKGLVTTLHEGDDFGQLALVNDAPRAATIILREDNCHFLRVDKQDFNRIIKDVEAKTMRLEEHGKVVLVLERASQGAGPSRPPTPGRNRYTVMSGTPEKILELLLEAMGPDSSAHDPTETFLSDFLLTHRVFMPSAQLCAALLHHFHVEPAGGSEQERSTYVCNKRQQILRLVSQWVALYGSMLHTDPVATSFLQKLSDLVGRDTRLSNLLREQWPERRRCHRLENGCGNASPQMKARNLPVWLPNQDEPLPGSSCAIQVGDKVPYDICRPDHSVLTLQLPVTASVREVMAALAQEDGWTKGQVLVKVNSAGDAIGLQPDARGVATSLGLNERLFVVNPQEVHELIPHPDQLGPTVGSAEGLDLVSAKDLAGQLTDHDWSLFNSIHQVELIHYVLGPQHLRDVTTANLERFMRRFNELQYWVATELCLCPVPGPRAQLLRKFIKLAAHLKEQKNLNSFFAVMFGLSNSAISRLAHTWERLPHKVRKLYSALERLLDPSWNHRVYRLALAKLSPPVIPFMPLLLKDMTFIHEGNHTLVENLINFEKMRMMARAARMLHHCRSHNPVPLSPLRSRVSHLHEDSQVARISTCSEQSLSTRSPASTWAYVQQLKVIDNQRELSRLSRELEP
Summary of the method: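 Released BODIPY-GDP fluoresces less than Rap1-bound BODIPY-GDP; the signal is followed at 480/540 nm at 5-min intervals over 30 min, after 5 min at room temperature. Reactions contain 100 nM EPAC1, 250 nM RAP1B-BODIPY-GDP and 50 uM GDP; results are normalized to ATA and DMSO.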

[9] = molecular target: Rap guanine nucleotide exchange factor 3 (Homo sapiens) (UniProt O95398); assay: Confirmatory qHTS for agonist of cAMP-regulated guanine nucleotide exchange factor 3 (EPAC1) (AID 1645881);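 further: EPAC1 catalysed release of BODIPY-GDP from Rap1B seen as fluorescence loss; nearly all actives have a fitted effect of over 75% in size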
[10] = molecular target: Rap guanine nucleotide exchange factor 4 (Homo sapiens) (UniProt Q8WZA2); assay: Confirmatory qHTS for agonist of cAMP-regulated guanine nucleotide exchange factor 4 (EPAC2) (AID 1645884);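 further: nucleotide exchange releases bodipy-GDP from Rap1 and this lowers its fluorescence; nearly all actives have a fitted effect of over 65% in size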
Rap guanine nucleotide exchange factor 4 (Homo sapiens), sequence (Q8WZA2 whole entry, looked up): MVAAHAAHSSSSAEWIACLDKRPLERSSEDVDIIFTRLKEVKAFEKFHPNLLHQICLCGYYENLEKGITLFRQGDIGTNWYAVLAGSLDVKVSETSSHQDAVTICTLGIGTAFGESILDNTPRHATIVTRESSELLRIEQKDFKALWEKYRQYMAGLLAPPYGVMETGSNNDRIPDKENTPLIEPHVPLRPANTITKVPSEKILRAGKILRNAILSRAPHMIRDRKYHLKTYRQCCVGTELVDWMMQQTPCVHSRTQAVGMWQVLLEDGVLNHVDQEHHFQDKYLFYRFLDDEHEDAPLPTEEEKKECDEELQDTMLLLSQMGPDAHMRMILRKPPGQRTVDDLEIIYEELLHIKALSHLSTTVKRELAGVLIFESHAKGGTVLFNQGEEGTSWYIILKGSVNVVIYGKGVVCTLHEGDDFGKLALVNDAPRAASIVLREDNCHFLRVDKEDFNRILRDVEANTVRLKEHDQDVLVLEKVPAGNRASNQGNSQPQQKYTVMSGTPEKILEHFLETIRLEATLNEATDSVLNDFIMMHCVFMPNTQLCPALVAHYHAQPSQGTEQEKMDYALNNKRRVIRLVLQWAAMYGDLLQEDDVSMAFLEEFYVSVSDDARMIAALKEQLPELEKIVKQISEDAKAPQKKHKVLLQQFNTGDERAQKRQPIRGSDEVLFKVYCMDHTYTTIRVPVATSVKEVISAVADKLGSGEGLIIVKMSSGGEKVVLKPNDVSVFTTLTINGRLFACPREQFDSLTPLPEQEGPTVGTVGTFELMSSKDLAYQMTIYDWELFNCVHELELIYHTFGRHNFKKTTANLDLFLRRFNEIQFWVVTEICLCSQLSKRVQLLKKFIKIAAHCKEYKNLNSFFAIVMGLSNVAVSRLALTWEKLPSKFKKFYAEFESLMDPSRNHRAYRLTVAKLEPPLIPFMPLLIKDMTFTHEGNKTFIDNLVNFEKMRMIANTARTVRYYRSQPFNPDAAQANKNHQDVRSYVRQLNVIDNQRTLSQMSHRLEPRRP

[11] = molecular target: Rap guanine nucleotide exchange factor 4 (Homo sapiens) (UniProt Q8WZA2); assay: Confirmatory qHTS for antagonist of cAMP-regulated guanine nucleotide exchange factor 4 (EPAC2) (AID 1645885); further: nearly all actives have a fitted effect of over 25% in size
[12] = molecular target: Rap guanine nucleotide exchange factor 3 (Homo sapiens) (UniProt O95398); assay: Counterscreen qHTS for antagonist of cAMP-regulated guanine nucleotide exchange factor 3 (EPAC1) (AID 1645888)
Summary of the method: (§1)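 Measured: fluorescence of BODIPY-GDP bound to Rap1B, which falls as exchange proceeds. Conditions include 50 uM competing GDP, 5 and 30 min reads, and a later cAMP challenge for antagonist detection.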

[13] = molecular target: Rap guanine nucleotide exchange factor 3 (Homo sapiens) (UniProt O95398); assay: Counterscreen qHTS for agonist of cAMP-regulated guanine nucleotide exchange factor 3 (EPAC1) (AID 1645889); further: nearly all actives have a fitted effect of over 40% in size
Summary of the method: as §1

[14] = molecular target: Glutathione peroxidase 1 (Homo sapiens) (UniProt P07203); assay: Primary qHTS Assay for Inhibitors of Recombinant Selenoprotein Glutathione Peroxidase 1 (GPX1) (AID 1845191); further: potency means the concentration at half of the fitted maximal effect; nearly all actives have a fitted effect of over 65% in size
Glutathione peroxidase 1 (Homo sapiens), sequence (P07203 whole entry, looked up): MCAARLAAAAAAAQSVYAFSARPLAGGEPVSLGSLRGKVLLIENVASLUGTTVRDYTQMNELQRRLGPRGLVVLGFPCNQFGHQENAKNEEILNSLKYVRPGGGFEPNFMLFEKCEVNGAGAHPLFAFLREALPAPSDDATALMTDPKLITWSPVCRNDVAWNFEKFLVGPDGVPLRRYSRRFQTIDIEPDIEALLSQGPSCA
Summary of the method: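 GPX1 10 nM, GR 100 nM, GSH 1 mM, NADPH 0.5 mM, CHP 0.5 mM (final). 30-min cpd preincubation, RT. Ex340/Em450 read t=0, t=15 min.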

[15] = qHTS drug screen for cell cycle checkpoint inhibitors in PARPi-resistant BRCA-mutant ovarian cancer cell lines. (AID 1963452; calls by dose curve); conditions: PEO1/OlaR viability, CellTiter-Glo luminescence, 96 h, stronger effect = lower value
Summary of the method: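 PEO1, PEO4 and PEO1/OlaR ovarian cancer cells, 600 per well, exposed 96 h at 37C to a dilution series. Viability read by CellTiter-Glo luminescence, normalized to DMSO and empty wells; activity summarized as Z-AUC.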

[16] = qHTS profiling for inhibitors of Plasmodium falciparum proliferation (AID 504749); further: nearly all actives have a fitted effect of over 60% in size; conditions: P. falciparum in erythrocytes, SYBR Green DNA, 72 h; at 28.7 µM (top of the series); parasite line A
Summary of the method: (§2)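 Fluorescence of SYBR Green-bound parasite DNA, read at 485/535 nm, served as the growth measure. Infected erythrocytes were cultured with compound 72 h; artemisinin (0.29 uM) and DMSO wells defined the normalization range.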

3D7 = assay: as above; conditions: P. falciparum in erythrocytes, SYBR Green DNA, 72 h; series mostly up to 28.7 µM
Summary of the method: as §2

7G8 = assay: as above; conditions: P. falciparum in erythrocytes, SYBR Green DNA, 72 h; series mostly up to 28.7 µM
Summary of the method: as §2

AA1029 = assay: as above; conditions: P. falciparum in erythrocytes, SYBR Green DNA, 72 h; series mostly up to 28.7 µM
Summary of the method: as §2

AS120 = assay: as above; conditions: P. falciparum in erythrocytes, SYBR Green DNA, 72 h; series mostly up to 28.7 µM
Summary of the method: as §2

ATS189 = assay: as above; conditions: P. falciparum in erythrocytes, SYBR Green DNA, 72 h; series mostly up to 28.7 µM
Summary of the method: as §2

ATS95 = assay: as above; conditions: P. falciparum in erythrocytes, SYBR Green DNA, 72 h; series mostly up to 28.7 µM
Summary of the method: as §2

C2A = assay: as above; conditions: P. falciparum in erythrocytes, SYBR Green DNA, 72 h; series mostly up to 28.7 µM
Summary of the method: as §2

CP185 = assay: as above; conditions: P. falciparum in erythrocytes, SYBR Green DNA, 72 h; series mostly up to 28.7 µM
Summary of the method: as §2

CP191 = assay: as above; conditions: P. falciparum in erythrocytes, SYBR Green DNA, 72 h; series mostly up to 28.7 µM
Summary of the method: as §2

CP192 = assay: as above; conditions: P. falciparum in erythrocytes, SYBR Green DNA, 72 h; series mostly up to 28.7 µM
Summary of the method: as §2

CP194 = assay: as above; conditions: P. falciparum in erythrocytes, SYBR Green DNA, 72 h; series mostly up to 28.7 µM
Summary of the method: as §2

CP201 = assay: as above; conditions: P. falciparum in erythrocytes, SYBR Green DNA, 72 h; series mostly up to 28.7 µM
Summary of the method: as §2

CP203 = assay: as above; conditions: P. falciparum in erythrocytes, SYBR Green DNA, 72 h; series mostly up to 28.7 µM
Summary of the method: as §2

CP211 = assay: as above; conditions: P. falciparum in erythrocytes, SYBR Green DNA, 72 h; series mostly up to 28.7 µM
Summary of the method: as §2

CP215 = assay: as above; conditions: P. falciparum in erythrocytes, SYBR Green DNA, 72 h; series mostly up to 28.7 µM
Summary of the method: as §2

CP217 = assay: as above; conditions: P. falciparum in erythrocytes, SYBR Green DNA, 72 h; series mostly up to 28.7 µM
Summary of the method: as §2

CP237 = assay: as above; conditions: P. falciparum in erythrocytes, SYBR Green DNA, 72 h; series mostly up to 28.7 µM
Summary of the method: as §2

CP238 = assay: as above; conditions: P. falciparum in erythrocytes, SYBR Green DNA, 72 h; series mostly up to 28.7 µM
Summary of the method: as §2

CP247 = assay: as above; conditions: P. falciparum in erythrocytes, SYBR Green DNA, 72 h; series mostly up to 28.7 µM
Summary of the method: as §2

CP250 = assay: as above; conditions: P. falciparum in erythrocytes, SYBR Green DNA, 72 h; series mostly up to 28.7 µM
Summary of the method: as §2

In the case of `CC(/C=C1\SC(=S)N(CC(=O)O)C1=O)=C\c1ccccc1`, the outcome [1] is reported as “inactive”, the Potency [2] is reported as “inactive” and the outcome [3] is reported as “inactive”. The Potency [4] was “inactive”, the outcome [5] was “inactive” and the Potency [6] was “inactive”. For the same compound, the Potency [7] was “inactive”, the Potency [8] was “inactive” and the outcome [9] was “inactive”. The outcome [10] was “inactive”, the Potency [11] was “inactive” and the outcome [12] was “inactive”. The outcome [13] was “inactive”, the Potency [14] was 7.28 µM (active) and 3.21 µM (active) and the Z-AUC [15] was 1.25 (inactive). The Z-AUC ([15]; measured here: PEO1 parental Z-AUC) was 1.33, the Z-AUC ([15]; measured here: PEO4 Z-AUC) was 1.77 and the activity, negative = inhibition [16] was -3.63% (inactive). For the same compound, the Potency (3D7) was “inactive”, the Potency (7G8) was “inactive” and the Potency (AA1029) was “inactive”. The Potency (AS120) was “inactive”, the Potency (ATS189) was “inactive” and the Potency (ATS95) was “inactive”. For the same compound, the Potency (C2A) was “inactive”, the Potency (CP185) was “inactive” and the Potency (CP191) was “inactive”. For the same compound, the Potency (CP192) was “inactive”, the Potency (CP194) was “inactive” and the Potency (CP201) was “inactive”. For the same compound, the Potency (CP203) was “inactive”, the Potency (CP211) was “inactive” and the Potency (CP215) was “inactive”. The Potency (CP217) was “inactive”, the Potency (CP237) was “inactive” and the Potency (CP238) was “inactive”. The Potency (CP247) was “inactive” and the Potency (CP250) was “inactive”.
